According to PubChem BioAssay (NCATS):
Records with an inconclusive call do not appear. Calls of active or inactive are those of the source. The call rests on the fitted dose curve; in most records, active means well fitted curve in the direction sought with a large enough effect; inconclusive means small, poorly fitted or top-dose-only effect, or another doubt; inactive means no such curve, though single readings can be large; an effect the other way counts as inactive or inconclusive.

How the values were obtained:
[1] = Quantitative High-Throughput drug screen in 47 multiple myeloma cell lines against the NCATS MIPE library collection: Karpas417_ECACC cell viability assay (AID 1918961); settings: Karpas417 myeloma viability, CellTiter-Glo ATP luminescence, 48 h; viability (% of DMSO): at 45.8 µM (top of the series)
Outline: (§1)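 Myeloma cell lines, 500 cells per well, exposed to MIPE 4.0 library compounds for 48 h at 37C, 5% CO2. Viability from ATP by CellTiter-Glo luminescence; normalised to DMSO (100%) and media-only (0%) wells.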

[2] = Quantitative High-Throughput drug screen in 47 multiple myeloma cell lines against the NCATS MIPE library collection: KHM11_PLB cell viability assay (AID 1918962); settings: KHM11 myeloma cell viability, CellTiter-Glo ATP luminescence, 48 h; series mostly up to 45.8 µM; further: nearly all actives have a fitted effect of over 35% in size
Outline: as §1

[3] = Quantitative High-Throughput drug screen in 47 multiple myeloma cell lines against the NCATS MIPE library collection: INA6_PLB cell viability assay (AID 1918965; further: nearly all actives have a fitted effect of over 55% in size); settings: INA6 myeloma viability, CellTiter-Glo ATP luminescence, 48 h; series mostly up to 45.8 µM
Outline: as §1

[4] = Quantitative High-Throughput drug screen in 47 multiple myeloma cell lines against the NCATS MIPE library collection: JJN3_DSMZ cell viability assay (AID 1918966; further: nearly all actives have a fitted effect of over 50% in size); settings: JJN3 myeloma cells viability, CellTiter-Glo ATP, 48 h; series mostly up to 45.8 µM
Outline: (§2)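 qHTS of the MIPE 4.0 collection: 500 myeloma cells/well, 48 h drug exposure at 37C in 5% CO2, then CellTiter-Glo for 5 min at room temperature before luminescence reading.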

[5] = Quantitative High-Throughput drug screen in 47 multiple myeloma cell lines against the NCATS MIPE library collection: Karpas25_ECACC cell viability assay (AID 1918968; further: nearly all actives have a fitted effect of over 35% in size); settings: Karpas25 myeloma viability, CellTiter-Glo ATP, 48 h; series mostly up to 45.8 µM
Outline: as §2

[6] = Quantitative High-Throughput drug screen in 47 multiple myeloma cell lines against the NCATS MIPE library collection: JIM3_ECACC cell viability assay (AID 1918963; further: nearly all actives have a fitted effect of over 35% in size); settings: JIM3 myeloma viability, CellTiter-Glo ATP, 48 h; series mostly up to 45.8 µM
Outline: as §1

[7] = Quantitative High-Throughput drug screen in 47 multiple myeloma cell lines against the NCATS MIPE library collection: JIM1_ECACC cell viability assay (AID 1918964); settings: JIM1 myeloma viability, CellTiter-Glo ATP luminescence, 48 h; series mostly up to 45.8 µM
Outline: as §2

[8] = Quantitative High-Throughput drug screen in 47 multiple myeloma cell lines against the NCATS MIPE library collection: KMM1_JCRB cell viability assay (AID 1918960); settings: KMM1 myeloma viability, CellTiter-Glo ATP luminescence, 48 h; series mostly up to 45.8 µM; further: nearly all actives have a fitted effect of over 30% in size
Outline: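 Here, 48 h treatment with MIPE 4.0 agents at 37 °C preceded an ATP luminescence read. Plating density was 500 cells per well.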

[9] = Quantitative High-Throughput drug screen in 47 multiple myeloma cell lines against the NCATS MIPE library collection: KMS27_JCRB cell viability assay (AID 1918970); settings: KMS27 myeloma cells, CellTiter-Glo ATP viability, 48 h; viability (% of DMSO): at 45.8 µM (top of the series); further: nearly all actives have a fitted effect of over 30% in size
Outline: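 KMS27_JCRB myeloma cells, 500 per well, exposed 48 h at 37 C, 5% CO2 to MIPE 4.0 compounds. Viability from ATP by CellTiter-Glo luminescence, normalized to DMSO (100%) and medium-only (0%) wells.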

[10] = Quantitative High-Throughput drug screen in 47 multiple myeloma cell lines against the NCATS MIPE library collection: H1112_PLB cell viability assay (AID 1918967; further: nearly all actives have a fitted effect of over 30% in size); settings: H1112 myeloma cells viability, ATP luminescence, 48 h; series mostly up to 45.8 µM
Outline: as §2
Potency means the concentration at half of the fitted maximal effect.

COc1ccc(C=Cc2cc(OC)c(OC)c(OC)c2)cc1NC(=O)[C@H](N)CO
inactive: Potency [2]
active: Potency [1] 590 nM | Potency [3] 1 nM | Potency [4] 23.5 nM | Potency [5] 1 nM

CNC(=O)Nc1ccc(-c2nc(N3CC4CCC(C3)O4)c3cnn(C4CCC5(CC4)OCCO5)c3n2)cc1
active: Potency [1] 6.6 nM | Potency [6] 418 nM | Potency [3] 41.8 nM | Potency [4] 11.8 nM | Potency [5] 10.5 nM

COc1cc2c(cc1OC)[C@@H]1C(=O)c3ccc4c(c3O[C@@H]1CO2)C=CC(C)(C)O4
active: Potency [1] 209 nM | Potency [2] 4180 nM | Potency [7] 1180 nM | Potency [3] 1 nM | Potency [4] 9350 nM

CCCCCCCN(CC)CCCC(O)c1ccc(NS(C)(=O)=O)cc1 (stereo not drawn)
inactive: Potency [4]
active: Potency [8] 20900 nM | Potency [9] 20900 nM

CC(C)(N)c1ccc(-c2nc3ccccc3nc2-c2ccccc2)cc1
active: Potency [1] 372 nM | Potency [2] 8330 nM | Potency [3] 9350 nM | Potency [4] 20900 nM | Potency [5] 16600 nM | Potency [9] 18700 nM

COC(=O)C=CC(=O)OC
active: Potency [1] 4180 nM | Potency [2] 18700 nM | Potency [3] 18700 nM | Potency [5] 1480 nM

NS(=O)(=O)OC[C@@H]1C[C@@H](n2ccc3c(N[C@H]4CCc5ccccc54)ncnc32)C[C@H]1O
active: Potency [6] 13200 nM | Potency [3] 118 nM | Potency [4] 1320 nM | Potency [5] 833 nM
inactive: Potency [1]

CN1[C@H]2CC(OC(=O)[C@@H](CO)c3ccccc3)C[C@H]1[C@H]1O[C@H]12 (stereo partly drawn)
inactive: Potency [8] | Potency [10] | Potency [5] | Potency [9]

CON=C(C(=O)N[C@@H]1C(=O)N2C(C(=O)O)=C(CSC(=O)c3ccco3)CS[C@H]12)c1csc(N)n1
active: Potency [5] 16600 nM
inactive: Potency [8] | Potency [3] | Potency [4]

Oc1ccc([C@@H]2Oc3ccc(O)cc3[C@@H]3CCC[C@@H]32)cc1
active: Potency [10] 11800 nM | Potency [5] 14800 nM
inactive: Potency [8] | Potency [9]

Oc1ccc(-c2ccc(-c3cc(Nc4cccc(CNC5CC5)c4)n[nH]3)cc2)c(O)c1
active: Potency [1] 833 nM | Potency [2] 743 nM | Potency [6] 1870 nM | Potency [7] 264 nM | Potency [3] 662 nM | Potency [10] 1480 nM | Potency [5] 1050 nM | Potency [9] 743 nM

C[C@@H](NCc1cc2ccccc2[nH]1)c1cccc2ccccc12
active: Potency [3] 4690 nM
inactive: Potency [1] | Potency [6] | Potency [4]

C#Cc1cccc(Nc2ncnc3cc(OCCOC)c(OCCO)cc23)c1
active: Potency [1] 526 nM | Potency [6] 1870 nM | Potency [7] 264 nM | Potency [3] 1320 nM | Potency [10] 1870 nM | Potency [5] 1180 nM | Potency [9] 18.7 nM

Cc1cc(O)c2c(c1)C(=O)c1cccc(O)c1C2=O
active: viability (% of DMSO) [1] 136%
inactive: Potency [6] | Potency [3] | Potency [10] | Potency [5] | Potency [9]

COc1ccc(C(C)=O)c(O)c1
inactive: Potency [6] | Potency [7] | Potency [3] | Potency [4] | Potency [10]
active: Potency [1] 418 nM

COc1ccc([C@@H]2CNC(=O)C2)cc1OC1CCCC1
active: Potency [2] 10500 nM | Potency [3] 9350 nM | Potency [10] 2960 nM | Potency [5] 3320 nM | Potency [9] 26400 nM
inactive: Potency [1] | Potency [4]

CNC(=O)c1cccc(-c2ccc3c(N4CCOC[C@H]4C)nc(N4CCOC[C@H]4C)nc3n2)c1
active: Potency [1] 52.6 nM | Potency [6] 41.8 nM | Potency [7] 13.2 nM | Potency [3] 526 nM | Potency [4] 74.3 nM | Potency [5] 74.3 nM

C=CC(=O)Nc1cc(NC(=O)c2ccc(C)c(NC(=O)c3ccno3)c2)cc(C(F)(F)F)c1
active: Potency [8] 5900 nM | Potency [3] 16600 nM | Potency [4] 18700 nM | Potency [10] 18700 nM | Potency [5] 14800 nM

O=C(Nc1cc2cc[nH]c2cn1)c1ccccc1
active: Potency [1] 2960 nM | Potency [2] 7430 nM | Potency [6] 7430 nM | Potency [3] 8330 nM | Potency [4] 9350 nM | Potency [10] 9350 nM | Potency [5] 8330 nM | Potency [9] 13200 nM

COc1cc(C[C@@H](CO)[C@H](CO)Cc2ccc(O)c(OC)c2)ccc1O
active: Potency [1] 5900 nM | Potency [2] 1180 nM | Potency [6] 2640 nM | Potency [3] 1180 nM | Potency [10] 372 nM | Potency [5] 418 nM | Potency [9] 2960 nM

C=CCNc1c(O)cc2c(O)c1C[C@@H](C)C[C@H](OC)[C@@H](O)[C@@H](C)C=C(C)[C@H](OC(N)=O)[C@@H](OC)C=CC=C(C)C(=O)N2
active: Potency [1] 74.3 nM | Potency [2] 264 nM | Potency [6] 590 nM | Potency [7] 209 nM | Potency [3] 187 nM | Potency [4] 296 nM | Potency [10] 1050 nM | Potency [5] 469 nM | Potency [9] 148 nM
